The source of these data is publication PMC7819943, “Rice protein-binding microarrays: a tool to detect cis-acting elements near promoter regions in rice”.

Over roughly 39,000 sequences, “fluorescence intensity (a.u.)” has its median near 4,300; the highest 2% begin near 39,000. This excerpt belongs to a sample that is enriched for the highest values.

This assay has as its target T1, OsSMF1 (Oryza sativa, UniProt Q6ZLB0 1-436).
T1 sequence: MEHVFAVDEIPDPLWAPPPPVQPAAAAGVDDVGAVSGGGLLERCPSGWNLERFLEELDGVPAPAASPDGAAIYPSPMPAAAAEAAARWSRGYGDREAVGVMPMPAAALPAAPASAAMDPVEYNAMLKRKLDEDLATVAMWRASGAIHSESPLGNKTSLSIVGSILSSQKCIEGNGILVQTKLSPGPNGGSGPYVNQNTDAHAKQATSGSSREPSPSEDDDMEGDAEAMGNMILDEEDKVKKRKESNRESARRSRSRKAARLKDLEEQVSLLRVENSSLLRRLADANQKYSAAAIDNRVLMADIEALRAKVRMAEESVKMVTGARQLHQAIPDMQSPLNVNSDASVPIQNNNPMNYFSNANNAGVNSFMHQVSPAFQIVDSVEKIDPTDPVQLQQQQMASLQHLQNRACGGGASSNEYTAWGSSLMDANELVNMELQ
The assay can be described thus: protein-binding microarray (RPBM); PBS, 2% BSA, 51.3 ng/ul salmon testes DNA, 50 uM zinc acetate, 200 nM TF, 25 C, 1 h; high values mean tight binding. The conditions noted are these: protein: recombinant; tags: N-terminal polyhistidine and DsRed monomer fusion (pET32a); chain copies: 2; label: CyDye5-dUTP incorporated in the synthesized complementary strand; 3' TTTTT single-stranded linker to array surface; dsDNA, one strand shown. The essentials:
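Binding signal is defined as the fluorescence intensity of each feature in arbitrary units, read on an Axon 4000B scanner. Transcription factors with N-terminal polyhistidine and DsRed fusions came from E. coli BL21-CodonPlus and were purified on Ni–NTA. They were incubated at 200 nM for 1 h at 25 °C on a custom Agilent array that had been made double-stranded with Cy5-dUTP, with 50 µM zinc acetate present, and the array was washed.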
“ACTATATATATACACTACGGTTGACAAAGACATCCCAACACGGAGTCACCTAGTGCAG”: the binding signal is 3240 fluorescence intensity (a.u.).

With “CCTTCCCTAGGGGCGGAGCCACGTAGCTTGGGCCCCACACCGGAGTCACCTAGTGCAG”, the binding signal is 6430 fluorescence intensity (a.u.).

“TTTATCAAAGCGTCATATATCAATGACCAGAGGTACAACACGGAGTCACCTAGTGCAG”: the binding signal is 3940 fluorescence intensity (a.u.).

“CGGCGAAGTAGCAAGGGTTGAGTCTGCATCATCAACCAATCGGAGTCACCTAGTGCAG”: the binding signal was 3370 fluorescence intensity (a.u.).

As for “AAACTTTATGTATAGAAATAATATATATATATATATATATCGGAGTCACCTAGTGCAG”, the binding signal is 29000 fluorescence intensity (a.u.).

With “GCTTTGGGCTATAATTGGGCCATTTGTCGTCAGCTCTTGGCGGAGTCACCTAGTGCAG”, the binding signal was 3230 fluorescence intensity (a.u.).

Consider “CTCCGTGATCGTCATGTCAAGACGCAAAATAAAGAGCAATCGGAGTCACCTAGTGCAG”, for which the binding signal was 33400 fluorescence intensity (a.u.).

In the case of “TGTAACTATTCTCGCGACACGTACACACCAACACATAAACCGGAGTCACCTAGTGCAG”, the binding signal was 4520 fluorescence intensity (a.u.).

For “GCAAACAAAATATACCTGCCAAGTCAACTTCACGGCCGGACGGAGTCACCTAGTGCAG”, the binding signal is 4280 fluorescence intensity (a.u.).

Take “CAGTCAGTCAGTAGGTTCCCAGAATTTTCTCCCTGCAAACCGGAGTCACCTAGTGCAG”: the binding signal is 50200 fluorescence intensity (a.u.).

In the case of “ACTAAACAGATTTTCTTTAAAGTTTATGCAGAAAAGTTTCCGGAGTCACCTAGTGCAG”, the binding signal was 5060 fluorescence intensity (a.u.).

In the case of “TCATAATATTATAAATTTGGACAAAGATATATCATATCACCGGAGTCACCTAGTGCAG”, the binding signal was 3150 fluorescence intensity (a.u.).

As to “ATACAAAACTAGAAACAAGACATACCAACATCACAACATGCGGAGTCACCTAGTGCAG”, the binding signal is 26100 fluorescence intensity (a.u.).

Regarding “ACTGCCATGGTTGCGGAGCAGGATGGTGACGTGGATCCCACGGAGTCACCTAGTGCAG”, the binding signal is 17700 fluorescence intensity (a.u.).

Take “ATTTAATAACTTCTATGGACAATATGTGCCCTGAAACTACCGGAGTCACCTAGTGCAG”: the binding signal was 48800 fluorescence intensity (a.u.).

“GATATATCCACATCAGCGTGCATACAAGTGTGTCAAAGCTCGGAGTCACCTAGTGCAG”: the binding signal was 8160 fluorescence intensity (a.u.).

“AAAGTTTCATGCCTGAGATGTTATGTTACGTGTCTATCCACGGAGTCACCTAGTGCAG”: the binding signal was 7680 fluorescence intensity (a.u.).

As to “CTCGATACAGAGTGAGCGGGGTATGGCAATGACGAGCTATCGGAGTCACCTAGTGCAG”, the binding signal was 3160 fluorescence intensity (a.u.).

As to “GCCCTGTTCCCTGCAGAGAATCATTATATACTCCCTCCAACGGAGTCACCTAGTGCAG”, the binding signal is 48100 fluorescence intensity (a.u.).

With “GGAGAGCTCCGGGAAGACGCGCGCTGACGCGGCCTCCCTGCGGAGTCACCTAGTGCAG”, the binding signal is 8860 fluorescence intensity (a.u.).

With “TAAAGAAAGAAAAGACATTAATAAAGCAGCAAAGAAAAGACGGAGTCACCTAGTGCAG”, the binding signal was 46000 fluorescence intensity (a.u.).

With “CACTGCCCATTCGCCACGTCCCCTAACGCTCCAGGTTTATCGGAGTCACCTAGTGCAG”, the binding signal is 11800 fluorescence intensity (a.u.).

In the case of “GGCCATGTTGAATGACGCGTTGCTCTCCCTACTCTACGGACGGAGTCACCTAGTGCAG”, the binding signal was 49100 fluorescence intensity (a.u.).

Consider “GCCGCTTTTGCGAATTTTGCACGTAGACCCCTTGCCGCCCCGGAGTCACCTAGTGCAG”, for which the binding signal was 3330 fluorescence intensity (a.u.).

As for “GTAGCGGCTGCGGCGCTCCAGCTCCTCGGAGGCCCGGTCCCGGAGTCACCTAGTGCAG”, the binding signal was 3790 fluorescence intensity (a.u.).

Turning to “CTCCCCACTCACTGCCAGGTGGGCCCACCTTGTCGGATTACGGAGTCACCTAGTGCAG”, the binding signal is 3530 fluorescence intensity (a.u.).

As for “ATGTCAAGACAACAACAGTTGTAAATGTGATCTGGACATACGGAGTCACCTAGTGCAG”, the binding signal is 3540 fluorescence intensity (a.u.).

For the sequence “TCCCTGCGAAATTGTACACATCAACACAACATAAGGTCGACGGAGTCACCTAGTGCAG”, the binding signal is 3700 fluorescence intensity (a.u.).

As to “GGCAAATCGGTAATTGCCATGTCACAAGAGTGGCAAATAGCGGAGTCACCTAGTGCAG”, the binding signal is 8900 fluorescence intensity (a.u.).

For the sequence “CACCCGCCATCGTGGCGGACATTCCAGTATAGGTACGGCACGGAGTCACCTAGTGCAG”, the binding signal was 6150 fluorescence intensity (a.u.).

As for “TGGTGGTGGAAATTTTGGAAATCGTGAGGGCTACACATACCGGAGTCACCTAGTGCAG”, the binding signal was 3550 fluorescence intensity (a.u.).

As for “CGTCGACCACCACCACGCTCTTGCCCCTGATGACGCCGTGCGGAGTCACCTAGTGCAG”, the binding signal is 6870 fluorescence intensity (a.u.).

Turning to “CGGCTTCCCGACGGTGGCGGCGCACGTGGGCGAGGCTGAGCGGAGTCACCTAGTGCAG”, the binding signal is 3800 fluorescence intensity (a.u.).

“CCCACCTTTCAAATTCCACGTCCGCCAATAATATTATTACCGGAGTCACCTAGTGCAG”: the binding signal is 6710 fluorescence intensity (a.u.).

Turning to “TGCGGATCTAATTGCCACGTAAGCGCCACGACAATGACACCGGAGTCACCTAGTGCAG”, the binding signal is 16800 fluorescence intensity (a.u.).

For “CCGCCCCACGCGGCGCCACCACACCACCGCGCGCGTCGCTCGGAGTCACCTAGTGCAG”, the binding signal was 5900 fluorescence intensity (a.u.).

Turning to “ATCTAATTGCCACATAAGCACTACGTCAATAACACGTTAGCGGAGTCACCTAGTGCAG”, the binding signal was 10100 fluorescence intensity (a.u.).

As for “TAGTTAATAAAAGTCAAAATGAAGTCACAATTTGCCACGTCGGAGTCACCTAGTGCAG”, the binding signal is 8180 fluorescence intensity (a.u.).

Turning to “TTGCCACGTAATCGCTACGTCAATGCCACGTGGGACGGAGCGGAGTCACCTAGTGCAG”, the binding signal was 43800 fluorescence intensity (a.u.).

On to “CACGTAAGCGTCACGTCAATGCCACGTGGGACGGTGACCTCGGAGTCACCTAGTGCAG”, for which the binding signal is 27900 fluorescence intensity (a.u.).

Turning to “CATCTAATTGCCACATAAGCGCCACGTCAACGACACGTTGCGGAGTCACCTAGTGCAG”, the binding signal is 41300 fluorescence intensity (a.u.).

Turning to “ATGCCACATAAACCCTACGTCAATGCCACGTGGGACAAAGCGGAGTCACCTAGTGCAG”, the binding signal is 22600 fluorescence intensity (a.u.).

For the sequence “AGCAGTAACCACGAAAGCGCTCGGCTCCACACGCCACGCACGGAGTCACCTAGTGCAG”, the binding signal was 3280 fluorescence intensity (a.u.).

In the case of “TATTAATTTCCAAATAAATTGCTATGTCAATGCCACGTCACGGAGTCACCTAGTGCAG”, the binding signal was 40900 fluorescence intensity (a.u.).

For the sequence “GCCCACAAGCGCTCGGCTCGAAACGCCACGTCACCACGCTCGGAGTCACCTAGTGCAG”, the binding signal was 43800 fluorescence intensity (a.u.).
